Compound activity deposited in PubChem BioAssay by National Center for Advancing Translational Sciences (NCATS).
A selection: hits, their analogues and other compounds. The true share with any hit is near 0.55%.
EPAC2 antagonist: EPAC2 (human) antagonism | EPAC2 GEF exchange of Rap1B-BODIPY-GDP, fluorescence | Potency, µM (series often up to 114 µM), actives largely listed as inhibitors | 360,000 compounds, 0.18% hits | AID 720708; also: nearly all actives have a fitted effect of over 45% in size
EPAC1 antagonist: blocks human EPAC1 exchange factor | O95398 | EPAC1 GEF assay, Rap1b-BODIPY-GDP exchange fluorescence | 360,000 compounds, 0.14% hits | Potency, µM (highest dose often 115 µM), actives largely listed as inhibitors; also: nearly all actives have a fitted effect of over 50% in size
USP1 inh: USP1/UAF1 (human) deubiquitinase inhibition; Potency, µM (top dose mostly 57.1 µM), actives largely listed as inhibitors; O94782; 390,000 compounds, 0.23% hits; recombinant USP1/UAF1, Ub-Rhodamine cleavage fluorescence; AID 743255; also: nearly all actives have a fitted effect of over 60% in size
Target sequence (O94782 whole entry, looked up): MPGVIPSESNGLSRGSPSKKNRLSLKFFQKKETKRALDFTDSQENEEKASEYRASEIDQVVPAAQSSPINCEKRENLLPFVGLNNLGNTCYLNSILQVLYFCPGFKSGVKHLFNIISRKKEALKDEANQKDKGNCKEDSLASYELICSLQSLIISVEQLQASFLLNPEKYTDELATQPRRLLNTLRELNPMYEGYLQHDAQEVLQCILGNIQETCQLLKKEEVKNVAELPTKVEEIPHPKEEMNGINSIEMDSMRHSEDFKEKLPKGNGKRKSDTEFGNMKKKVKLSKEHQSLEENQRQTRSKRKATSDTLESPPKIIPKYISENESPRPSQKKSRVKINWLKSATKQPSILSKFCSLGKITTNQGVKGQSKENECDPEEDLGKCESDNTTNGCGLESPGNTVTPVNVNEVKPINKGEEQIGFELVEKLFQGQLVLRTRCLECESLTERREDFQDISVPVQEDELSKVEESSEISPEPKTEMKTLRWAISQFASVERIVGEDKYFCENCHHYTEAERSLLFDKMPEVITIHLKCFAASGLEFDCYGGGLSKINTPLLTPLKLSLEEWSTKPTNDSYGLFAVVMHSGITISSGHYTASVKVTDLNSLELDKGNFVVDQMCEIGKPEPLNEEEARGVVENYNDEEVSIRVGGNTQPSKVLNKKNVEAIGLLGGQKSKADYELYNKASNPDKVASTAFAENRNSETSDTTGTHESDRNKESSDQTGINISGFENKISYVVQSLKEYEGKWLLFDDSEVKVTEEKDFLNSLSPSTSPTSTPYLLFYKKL
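1 nM enzyme complex + cpd, 15 min RT; start with Ub-Rho 150nM final; kinetic fluorescence ex 480/em 540, 6 reads q60 s. Buffer 50mM HEPES pH 7.8, 0.5mM EDTA, 0.1 mg/ml BSA, 1mM TCEP, 0.01% Tween-20.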
GLP1R cytotox: cytotoxic in the GLP-1 receptor inverse agonist counter-screen | HEK293 cAMP-luciferase reporter cells, luminescence, 24 h | Potency, µM (series often up to 38.3 µM), actives largely listed as inhibitors | 410,000 compounds, 0.13% hits | AID 624418;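 also: loss of luciferase light is scored as toxicity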
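Quantitative HTS format, 1536 wells, 200 cells/uL seeded. Compounds: 23 nL, 24 h, 37 °C. Detection: luciferase reagent, luminescence at 12 min RT; decreased signal taken as cytotoxic.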
EPAC2 agonist: EPAC2 (human) agonism; 360,000 compounds, 0.079% hits; EPAC2 activation, biochemical qHTS; response scale: 100% = 6.5 mM cAMP response; Potency, µM (highest dose often 154 µM), usual class: activators; also: nearly all actives have a fitted effect of over 50% in size
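Compounds were added across a concentration range to EPAC2 (100 nM), RAP1B-BODIPY-GDP (250 nM) and GDP (50 uM). After 5 min at room temperature, fluorescence was recorded at 5-min intervals for 30 min.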
EPAC1 agonist: agonists of human EPAC1; EPAC1 agonist qHTS, biochemical assay; response scale: 100% = response to 6.5 mM cAMP; 360,000 compounds, 0.073% hits; AID 720707; O95398; Potency, µM (top dose mostly 154 µM), usual class: activators; also: nearly all actives have a fitted effect of over 60% in size
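Nucleotide exchange assay: 100 nM EPAC1 with 250 nM Rap1B loaded with BODIPY-GDP and 50 uM GDP, room temperature. Fluorescence (480/540 nm) read every 5 min for 30 min; signal change normalized to 6.5 mM cAMP as full agonist.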
Hits are given with their value; – = inactive; ? = inconclusive; · = no result shown. Calls follow the shape of the dose curve; as a rule, active = well fitted curve in the direction sought with a large enough effect; inconclusive = small, poorly fitted or top-dose-only effect, or another doubt; inactive = no such curve, though single readings can be large; an effect the other way counts as inactive or inconclusive.

SMILES | EPAC2 antagonist | EPAC1 antagonist | USP1 inh | GLP1R cytotox | EPAC2 agonist | EPAC1 agonist
COC(=O)c1cn(C(=O)c2cc(C)cc(C)c2)c2ccccc12 | ? | – | – | – | – | –
COc1cc2c(cc1OC)C(COc1ccc3c(C)cc(=O)oc3c1)N(C(=O)c1cccc(OC)c1OC)CC2 (centres undefined) | · | · | ? | – | · | ·
CC(C)(C)OC(=O)N1CCC(c2c(C(=O)N3CCC(c4ccccc4)C3)cnn2-c2cccc(Cl)c2)CC1 (centres undefined) | · | · | – | – | · | ·
[O-][n+]1cccc2c(Br)cc(Br)c(O)c21 | – | – | ? | – | – | –
CN(C)c1ccc(C(=O)/C=C/c2ccccc2)cc1 | – | – | – | – | – | –
Cc1nc(N)sc1-c1csc(Nc2ncccn2)n1 | 71µM | – | ? | – | ? | –
CCSc1nc2ccccc2c(=O)n1C1CCOC(C)(C)C1 (centres undefined) | 39.8µM | – | – | – | – | –
Cc1c(O)c2ccccc2n(-c2ccccc2)c1=O | – | – | – | – | – | –
C/C(=N\NC(=O)c1cc2ccccc2cc1O)c1ccccn1 | – | ? | – | – | – | –
NC(=S)NN=C1c2ccccc2-c2c(F)c(F)c(F)c(F)c21 | – | – | – | 11µM | – | –
CCNC(=O)C1(C)CCCN(C(=O)c2cc(C)n(C(C)(C)C)n2)C1 (centres undefined) | – | – | · | – | – | –
C[n+]1cccc2c(Br)ccc([O-])c21 | ? | ? | 5µM | – | ? | –
O=C(NCc1cc(C(F)(F)F)ccc1Cl)c1cccc2c1C(=O)c1ccc(N3CCC(N4CCCCC4)CC3)cc1S2(=O)=O | ? | ? | – | – | 89.1µM | –
Cc1ccccc1-c1noc(-c2ccccc2OCC(=O)Nc2cccc([N+](=O)[O-])c2)n1 | · | · | – | – | · | ·
COc1cc(/C=N/NC(=O)c2ccccn2)ccc1OC(=O)c1ccc(Br)cc1 | ? | – | – | – | – | –
Nc1ccc(N2CCCCC2)cc1N1CCCCC1 | – | – | – | – | – | –
COc1ccc(CCC(=O)NCCc2csc(-c3ccc(C(F)(F)F)cc3)n2)cc1 | · | · | – | – | · | ·
CCOC(=O)/C(=C/C1=CC(=C/N(C)C)/C(=O)O1)C(C)=O | – | – | 32µM | – | – | –
CCC1CCCCN1CCCNC(=O)C1CCN(Cc2nc(-c3ccc(Cl)cc3)oc2C)CC1 (centres undefined) | – | – | – | 5µM | – | –
CC(OC(=O)/C(C#N)=C/c1ccc(N(C)C)cc1)C(=O)N(C)c1ccccc1 (centres undefined) | – | – | ? | – | 63µM | 56µM
Cc1ccc(NC2C(=O)NC(=O)NC2=O)cc1 | ? | 79µM | ? | – | – | –
COc1ccc(NC(=O)CSc2ccc3c4c(cccc24)C(=O)c2ccccc2-3)cc1 | – | – | 25µM | – | – | –
CN=c1sc(C(=O)Nc2ccccc2)c(C)n1C | – | – | – | – | – | –
O=c1ccc(N=Nc2ccccc2)ccc1O | – | – | – | 11.2µM | – | –
Cc1cc(O)c(C(c2ccccc2)N2CCN(c3ccc(F)cc3)CC2)c(=O)n1Cc1ccco1 (centres undefined) | · | · | ? | – | · | ·
Cc1cccc(NC(=S)NNc2cccc(Cl)c2)c1 | – | – | – | – | – | –
COc1cc(/C=C2\SC(=S)N(Nc3ccccc3)C2=O)ccc1O | – | – | – | 10µM | – | –
NC(=O)C1CCN(C2=C(Cl)C(=O)c3ccccc3C2=O)CC1 | – | – | 31.6µM | – | – | –
O=c1oc2c3c4c(cc2c(C(F)(F)F)c1CCN1CCOCC1)CCCN4CCC3 | – | – | 6.31µM | – | 112µM | ?
